Results published in the supplement of paper PMC10849652.
Of roughly 8,800 targets only a part is listed; those with a hit were picked by preference. About 0.5% of all pairs of compound and target were hits.

What was measured:
Experiment in all cases: log2 fold change, soluble protein after heating vs DMSO (PISA); higher = thermal stabilisation; K562 lysate, 10 uM; active = over 0.2 and 3.5 SD of the protein, either way, in both replicates (recomputed)
[1] = compound: C=CC(=O)N1CCC[C@@H](n2nc(-c3ccc(Oc4ccccc4)cc3)c3c(N)ncnc32)C1 [ibrutinib]
Outline: (§1)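 Soluble protein was defined as the supernatant remaining after 21,000xg for 90 min, following pooling of heated aliquots and adjustment to 0.5% NP-40 at 4°C. Before that, crude K562 extract at 1 mg/mL protein in PBS pH 7.4 with 1 mM MgCl2 was treated with 10 μM compound for 30 min and heated for 3 min across 48°C-58°C. Quantification used TMTpro 16plex LC-MS/MS with channel sums equalised, and values are log-two fold changes in thermal stability relative to solvent controls from duplicates.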

[2] = compound: CC(=O)c1cnc2ccc(-c3cc(Cl)c(O)c(Cl)c3)nc2c1N[C@H]1CC[C@H](CN(C)C)CC1
Outline: as §1

[3] = compound: CC(C)(C)Cn1c(N)nc2ccc(-c3[nH]c(C(C)(C)C)nc3-c3ccc(F)cc3)nc21 [ralimetinib]
Outline: as §1

[4] = compound: CC(C)(O)CC(=O)NCCn1ccc2ncnc(Nc3ccc(Oc4cccc(C(F)(F)F)c4)c(Cl)c3)c21
Outline: as §1

[5] = compound: CC(C)C1=C2N=C(C=C(N2N=C1)NCC3=CC=CC=C3)NCCCCCCN
Outline: as §1

[6] = compound: CC1=C(C(CC(=O)N1)C2=CC=C(C=C2)C(F)(F)F)C(=O)NC3=C(C=C4C(=C3)C=NN4)F
Outline: as §1

[7] = compound: CC1=C(C2=C(C=C1)C(=O)C3=CC=CC=C3N2CCCN)C
Outline: as §1

[8] = compound: CC1=C(C=C(C=C1)NC(=O)C2=CC(=CC=C2)C(C)(C)C#N)NC3=CC4=C(C=C3)N=CN(C4=O)C
Outline: as §1

[9] = compound: CC1=C(C=C(C=C1)NC(=O)C2=CC(=CC=C2)N(C)C)NC(=O)C3=CC=C(C=C3)O
Outline: as §1

[10] = compound: CC1=CC=C(C=C1)SC2=C3C=C(SC3=CN=C2)C(=O)N
Outline: as §1

Measured: log2 fold change

ABL1 isoform 2 (UniProt P00519)
Chain of UniProt P00519 (P00519 whole entry, looked up): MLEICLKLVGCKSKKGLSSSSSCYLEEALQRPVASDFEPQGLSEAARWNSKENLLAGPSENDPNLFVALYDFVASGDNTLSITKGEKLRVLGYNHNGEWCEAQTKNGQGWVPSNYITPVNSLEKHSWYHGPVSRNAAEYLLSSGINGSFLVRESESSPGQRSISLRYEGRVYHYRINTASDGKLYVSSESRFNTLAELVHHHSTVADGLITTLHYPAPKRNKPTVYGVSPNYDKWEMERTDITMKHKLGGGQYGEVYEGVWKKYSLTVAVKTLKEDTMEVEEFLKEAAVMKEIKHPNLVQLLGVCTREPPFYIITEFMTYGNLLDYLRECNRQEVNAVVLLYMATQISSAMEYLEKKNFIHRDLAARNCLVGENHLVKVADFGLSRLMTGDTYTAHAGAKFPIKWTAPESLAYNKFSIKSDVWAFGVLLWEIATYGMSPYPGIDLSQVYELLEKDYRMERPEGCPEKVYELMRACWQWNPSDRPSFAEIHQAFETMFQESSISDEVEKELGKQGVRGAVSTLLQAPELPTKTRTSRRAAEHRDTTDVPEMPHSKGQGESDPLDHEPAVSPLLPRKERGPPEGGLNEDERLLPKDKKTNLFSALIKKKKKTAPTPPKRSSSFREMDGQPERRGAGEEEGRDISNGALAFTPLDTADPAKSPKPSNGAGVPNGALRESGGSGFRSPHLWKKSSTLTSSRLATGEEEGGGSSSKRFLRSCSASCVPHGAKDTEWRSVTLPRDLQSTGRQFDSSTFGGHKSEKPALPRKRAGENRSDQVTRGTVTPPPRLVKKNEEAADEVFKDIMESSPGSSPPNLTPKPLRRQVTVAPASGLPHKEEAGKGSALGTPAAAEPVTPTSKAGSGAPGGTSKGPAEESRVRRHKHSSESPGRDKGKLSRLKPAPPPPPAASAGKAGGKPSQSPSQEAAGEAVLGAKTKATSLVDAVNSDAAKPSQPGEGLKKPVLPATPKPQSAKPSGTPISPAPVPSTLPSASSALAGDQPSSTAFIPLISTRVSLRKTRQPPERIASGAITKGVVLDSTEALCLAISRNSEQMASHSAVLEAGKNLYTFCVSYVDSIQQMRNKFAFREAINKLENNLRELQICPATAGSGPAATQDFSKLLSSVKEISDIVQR
inactive: [1] 0.157 | [2] 0.077 | [3] 0.019 | [4] 0.024 | [5] -0.017 | [6] -0.014 | [7] -0.01 | [8] 0.048 | [9] 0.011 | [10] -0.043

ARHGAP25 isoform 4 (UniProt P42331)
inactive: [1] 0.016 | [2] 0.036 | [3] 0.026 | [4] -0.003 | [5] -0.026 | [6] 0.064 | [7] -0.014 | [8] 0.117 | [9] 0.059 | [10] -0.006

ACADS (UniProt P16219)
inactive: [1] -0.006 | [2] 0.031 | [3] 0.004 | [4] -0.026 | [5] -0.002 | [6] -0.041 | [7] -0.022 | [8] 0.004 | [9] -0.027 | [10] 0.018

ABCF2 isoform 2 (UniProt Q9UG63)
inactive: [1] -0.012 | [2] 0.013 | [3] 0.059 | [4] 0.003 | [5] 0.01 | [6] 0.007 | [7] -0.008 | [8] -0.013 | [9] 0.021 | [10] 0.012

ADAR isoform 4 (UniProt P55265)
inactive: [1] 0.152 | [2] -0.025 | [3] 0.029 | [4] -0.019 | [5] -0.03 | [6] 0.018 | [7] 0.016 | [8] -0.002 | [9] 0.015 | [10] -0.021

ABHD11 (UniProt Q8NFV4)
inactive: [1] -0.012 | [2] 0.057 | [3] -0.04 | [4] -0.048 | [5] -0.2 | [6] 0.018 | [7] -0.241 | [8] -0.013 | [9] 0 | [10] -0.017

AKT1 (UniProt P31749)
Chain of UniProt P31749 (P31749 whole entry, looked up): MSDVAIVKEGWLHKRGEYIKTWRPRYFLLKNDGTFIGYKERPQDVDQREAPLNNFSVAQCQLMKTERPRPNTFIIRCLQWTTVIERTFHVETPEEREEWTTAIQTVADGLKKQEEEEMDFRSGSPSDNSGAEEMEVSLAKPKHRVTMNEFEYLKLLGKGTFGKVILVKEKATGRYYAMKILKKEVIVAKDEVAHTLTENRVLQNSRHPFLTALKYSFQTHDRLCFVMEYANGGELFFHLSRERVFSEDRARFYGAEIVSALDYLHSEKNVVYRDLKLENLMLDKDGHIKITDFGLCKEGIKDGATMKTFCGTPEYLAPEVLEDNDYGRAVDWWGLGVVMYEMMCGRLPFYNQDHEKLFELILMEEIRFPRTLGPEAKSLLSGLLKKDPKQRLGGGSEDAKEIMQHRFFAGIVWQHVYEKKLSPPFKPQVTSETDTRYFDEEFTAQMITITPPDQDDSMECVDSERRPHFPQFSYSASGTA
inactive: [1] 0.028 | [2] 0.013 | [3] 0.005 | [4] -0.023 | [5] 0.009 | [6] 0.003 | [7] -0.009 | [8] 0 | [9] -0.006 | [10] 0.019

AHCYL1 (UniProt O43865)
Chain of UniProt O43865 (O43865 whole entry, looked up): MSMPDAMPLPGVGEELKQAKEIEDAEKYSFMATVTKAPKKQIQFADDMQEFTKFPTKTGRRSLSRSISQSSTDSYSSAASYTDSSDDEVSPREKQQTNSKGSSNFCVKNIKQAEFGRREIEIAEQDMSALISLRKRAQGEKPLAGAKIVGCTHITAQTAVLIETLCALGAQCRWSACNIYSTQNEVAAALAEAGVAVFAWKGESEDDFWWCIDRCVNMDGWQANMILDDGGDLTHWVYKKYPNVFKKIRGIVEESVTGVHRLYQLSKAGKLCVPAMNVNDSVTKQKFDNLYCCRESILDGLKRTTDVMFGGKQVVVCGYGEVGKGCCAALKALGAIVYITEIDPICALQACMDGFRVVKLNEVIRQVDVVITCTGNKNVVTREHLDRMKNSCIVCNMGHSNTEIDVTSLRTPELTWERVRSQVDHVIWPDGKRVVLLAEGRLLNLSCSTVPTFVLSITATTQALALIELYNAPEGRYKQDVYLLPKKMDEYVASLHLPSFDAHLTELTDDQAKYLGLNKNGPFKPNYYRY
inactive: [1] 0.014 | [2] -0.02 | [3] -0.004 | [4] 0.022 | [5] 0.003 | [6] 0.016 | [7] -0.065 | [8] -0.028 | [9] 0.009 | [10] 0.021

ANXA13 isoform 2 (UniProt P27216)
inactive: [1] 0.051 | [2] 0.092 | [3] 0.022 | [4] 0.169 | [5] -0.057 | [6] -0.034 | [7] 0.062 | [8] 0.053 | [9] -0.001 | [10] 0.06

AIMP2 (UniProt Q13155)
Chain of UniProt Q13155 (Q13155 whole entry, looked up): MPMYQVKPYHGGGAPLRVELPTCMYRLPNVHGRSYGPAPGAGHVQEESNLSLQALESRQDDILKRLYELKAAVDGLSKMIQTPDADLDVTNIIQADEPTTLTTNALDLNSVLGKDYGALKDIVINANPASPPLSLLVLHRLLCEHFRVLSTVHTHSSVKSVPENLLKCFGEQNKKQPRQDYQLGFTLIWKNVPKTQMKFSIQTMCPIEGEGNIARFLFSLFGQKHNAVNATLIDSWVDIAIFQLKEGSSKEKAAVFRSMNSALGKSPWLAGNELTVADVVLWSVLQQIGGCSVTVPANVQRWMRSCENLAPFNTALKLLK
inactive: [1] 0 | [2] 0.013 | [3] 0.044 | [4] 0.015 | [5] 0.044 | [6] 0.002 | [7] 0.018 | [8] -0.005 | [9] 0.019 | [10] 0.028

AKAP8L (UniProt Q9ULX6)
inactive: [1] 0 | [2] -0.046 | [3] 0.002 | [4] -0.019 | [5] 0.009 | [6] -0.02 | [7] 0.003 | [9] 0.046 | [10] 0.032
active: [8] -0.271

ABHD17B (UniProt Q5VST6)
inactive: [1] 0.067 | [2] -0.031 | [3] -0.053 | [4] -0.037 | [5] -0.036 | [6] -0.076 | [7] 0.001 | [8] 0.013 | [9] 0.127 | [10] 0.018

AMDHD2 isoform 3 (UniProt Q9Y303)
inactive: [1] 0.032 | [2] 0.006 | [3] -0.059 | [4] -0.025 | [5] -0.011 | [6] 0.009 | [7] 0.013 | [8] -0.015 | [9] -0.017 | [10] -0.017

ACTBL2 (UniProt Q562R1)
Chain of UniProt Q562R1 (Q562R1 whole entry, looked up): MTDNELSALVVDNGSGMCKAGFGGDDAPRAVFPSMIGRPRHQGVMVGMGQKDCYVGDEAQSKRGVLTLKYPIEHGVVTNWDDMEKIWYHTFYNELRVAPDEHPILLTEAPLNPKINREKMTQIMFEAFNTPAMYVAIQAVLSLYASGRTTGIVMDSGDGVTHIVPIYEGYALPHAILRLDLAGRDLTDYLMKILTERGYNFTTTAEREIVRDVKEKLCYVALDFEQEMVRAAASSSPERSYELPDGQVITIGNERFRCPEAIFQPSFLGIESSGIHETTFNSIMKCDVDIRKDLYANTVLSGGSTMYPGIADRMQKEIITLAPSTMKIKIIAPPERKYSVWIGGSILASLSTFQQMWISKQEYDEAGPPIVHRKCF
inactive: [1] 0.001 | [2] -0.016 | [3] 0.006 | [4] 0.082 | [5] -0.034 | [6] 0.086 | [7] 0.069 | [8] -0.043 | [9] 0.017 | [10] 0.123

ALKBH4 (UniProt Q9NXW9)
inactive: [1] 0.076 | [2] 0.056 | [3] 0.032 | [4] 0.003 | [5] -0.031 | [6] 0.031 | [7] -0.036 | [8] 0.004 | [9] -0.006 | [10] 0.002

AMPD3 isoform 4 (UniProt Q01432)
inactive: [1] 0.05 | [2] 0.001 | [3] 0.037 | [4] -0.041 | [5] -0.019 | [6] -0.029 | [7] 0.011 | [8] 0.006 | [9] -0.004 | [10] -0.005

ARMC6 (UniProt Q6NXE6)
Chain of UniProt Q6NXE6 (Q6NXE6 whole entry, looked up): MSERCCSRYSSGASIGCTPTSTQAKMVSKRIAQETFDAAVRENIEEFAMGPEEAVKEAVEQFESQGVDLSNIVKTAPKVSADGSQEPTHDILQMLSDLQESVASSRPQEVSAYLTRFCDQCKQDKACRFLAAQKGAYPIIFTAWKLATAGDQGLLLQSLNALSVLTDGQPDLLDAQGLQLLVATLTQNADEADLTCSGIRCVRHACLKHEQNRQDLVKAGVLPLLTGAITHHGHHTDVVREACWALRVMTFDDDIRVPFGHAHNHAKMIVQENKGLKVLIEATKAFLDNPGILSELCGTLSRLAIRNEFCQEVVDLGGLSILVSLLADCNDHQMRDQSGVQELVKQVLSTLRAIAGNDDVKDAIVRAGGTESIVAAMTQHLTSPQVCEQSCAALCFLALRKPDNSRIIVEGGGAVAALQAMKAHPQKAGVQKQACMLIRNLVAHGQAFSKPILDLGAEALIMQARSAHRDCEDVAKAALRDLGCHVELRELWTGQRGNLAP
inactive: [1] 0.023 | [2] 0.005 | [3] 0.007 | [4] -0.005 | [5] 0.002 | [6] -0.013 | [7] 0.001 | [8] -0.011 | [9] 0.016 | [10] 0

ASB6 (UniProt Q9NWX5)
Chain of UniProt Q9NWX5 (Q9NWX5 whole entry, looked up): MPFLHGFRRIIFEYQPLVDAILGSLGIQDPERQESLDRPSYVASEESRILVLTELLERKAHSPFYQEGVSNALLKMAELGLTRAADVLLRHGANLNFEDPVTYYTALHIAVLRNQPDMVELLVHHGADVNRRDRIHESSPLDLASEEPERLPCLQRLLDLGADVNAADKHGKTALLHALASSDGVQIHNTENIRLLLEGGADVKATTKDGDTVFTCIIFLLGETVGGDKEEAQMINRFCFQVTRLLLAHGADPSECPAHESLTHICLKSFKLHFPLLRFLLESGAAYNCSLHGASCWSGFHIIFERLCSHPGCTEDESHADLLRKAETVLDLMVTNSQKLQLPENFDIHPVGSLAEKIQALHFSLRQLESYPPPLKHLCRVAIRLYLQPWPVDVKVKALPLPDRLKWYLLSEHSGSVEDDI
inactive: [1] -0.04 | [2] -0.087 | [3] 0.027 | [4] -0.013 | [5] 0.001 | [6] -0.13 | [7] -0.007 | [8] 0.055 | [9] -0.052 | [10] 0.01

AKT2 (UniProt P31751)
Chain of UniProt P31751 (P31751 whole entry, looked up): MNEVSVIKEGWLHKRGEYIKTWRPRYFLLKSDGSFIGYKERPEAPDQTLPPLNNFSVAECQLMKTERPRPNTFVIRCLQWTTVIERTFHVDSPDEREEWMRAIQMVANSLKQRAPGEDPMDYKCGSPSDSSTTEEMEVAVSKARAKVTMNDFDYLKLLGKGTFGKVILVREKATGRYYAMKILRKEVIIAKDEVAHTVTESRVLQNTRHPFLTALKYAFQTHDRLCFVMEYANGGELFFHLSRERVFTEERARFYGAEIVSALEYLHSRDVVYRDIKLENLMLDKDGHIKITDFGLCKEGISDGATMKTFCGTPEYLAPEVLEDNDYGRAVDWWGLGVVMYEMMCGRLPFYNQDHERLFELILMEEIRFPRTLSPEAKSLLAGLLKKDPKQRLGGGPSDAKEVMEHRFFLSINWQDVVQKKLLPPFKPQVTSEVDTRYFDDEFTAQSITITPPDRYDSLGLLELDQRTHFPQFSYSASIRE
inactive: [1] -0.016 | [2] 0.006 | [3] 0.026 | [4] 0.006 | [5] -0.006 | [6] 0.011 | [7] 0.007 | [8] 0.005 | [9] -0.004 | [10] -0.044

AKAP8 (UniProt O43823)
inactive: [1] 0 | [2] -0.019 | [3] -0.039 | [4] -0.084 | [5] -0.009 | [6] 0.076 | [7] -0.056 | [8] -0.158 | [9] 0.016 | [10] -0.03

ARMCX5 (UniProt Q6P1M9)
inactive: [1] 0.04 | [2] -0.018 | [3] 0.012 | [4] 0.013 | [5] -0.004 | [6] -0.047 | [7] 0.053 | [9] -0.049 | [10] -0.093

ALDH18A1 isoform 2 (UniProt P54886)
inactive: [3] -0.308 | [4] -0.245 | [7] -0.378 | [8] 0.03 | [9] 0.19

ANKRD30A (UniProt Q9BXX3)
inactive: [1] -0.01 | [2] 0.77 | [3] 0.014 | [4] 0.088 | [6] 0.007 | [7] 0.038 | [8] -0.088 | [9] 0.077 | [10] -0.177

ARL13B (UniProt Q3SXY8)
inactive: [1] -0.001 | [2] -0.033 | [3] 0.058 | [4] -0.032 | [5] 0.081 | [7] -0.002 | [8] 0.047 | [9] -0.068 | [10] 0.077

AGPAT2 (UniProt O15120)
inactive: [3] 0.1 | [4] -0.071 | [5] 0.046 | [6] 0.03 | [8] -0.064 | [9] 0.013

ACVR1 (UniProt Q04771)
Chain of UniProt Q04771 (Q04771 whole entry, looked up): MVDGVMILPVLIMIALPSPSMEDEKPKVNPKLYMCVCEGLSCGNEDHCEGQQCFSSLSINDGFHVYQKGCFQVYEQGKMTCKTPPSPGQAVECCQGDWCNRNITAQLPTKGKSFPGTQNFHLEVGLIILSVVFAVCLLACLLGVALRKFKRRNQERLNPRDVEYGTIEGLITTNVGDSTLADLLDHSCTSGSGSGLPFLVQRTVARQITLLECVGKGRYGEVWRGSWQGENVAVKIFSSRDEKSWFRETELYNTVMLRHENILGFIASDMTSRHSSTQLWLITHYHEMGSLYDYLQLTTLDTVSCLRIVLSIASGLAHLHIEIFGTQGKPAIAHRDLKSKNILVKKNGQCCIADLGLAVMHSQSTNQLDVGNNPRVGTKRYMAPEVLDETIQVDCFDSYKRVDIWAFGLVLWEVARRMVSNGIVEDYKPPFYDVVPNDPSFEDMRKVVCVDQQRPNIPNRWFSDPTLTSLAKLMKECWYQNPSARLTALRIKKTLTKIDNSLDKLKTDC
inactive: [1] -0.047 | [6] -0.152 | [7] -0.02

ADAM17 (UniProt P78536)
inactive: [1] 0.037 | [3] -0.012 | [4] -0.032 | [5] -0.056 | [6] 0.16 | [7] -0.029 | [8] -0.013 | [9] -0.027

ADD1 isoform 4 (UniProt P35611)
inactive: [1] 0.214 | [2] 0.003 | [3] -0.104 | [4] -0.356 | [5] 0.056 | [7] 0.004 | [9] 0.017 | [10] -0.341

AGO4 (UniProt Q9HCK5)
inactive: [1] 0.034 | [2] -0.035 | [3] 0.022 | [4] -0.011 | [5] -0.049 | [6] 0.025 | [7] 0.05 | [8] 0 | [9] -0.013 | [10] -0.024
